ANO1 activ: activators or potentiators of mouse TMEM16A chloride channel; B-score at 10 µM; HEK293 TMEM16A/YFP-H148Q/I152L, iodide quench fluorescence; active compounds read low; 0.3% of 340,000 active; Q8BHY3;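 active means fluorescence-ratio B-score plate-corrected deviation score at least 3 library SD below zero, with starting fluorescence score within 5 deviations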;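 further: channel opened by trigger with iodide after compound preincubation; score built on the fluorescence ratio of max minus min over baseline; more negative score means more quench and so TMEM16A activation or potentiation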
Target sequence (Q8BHY3 whole entry, looked up): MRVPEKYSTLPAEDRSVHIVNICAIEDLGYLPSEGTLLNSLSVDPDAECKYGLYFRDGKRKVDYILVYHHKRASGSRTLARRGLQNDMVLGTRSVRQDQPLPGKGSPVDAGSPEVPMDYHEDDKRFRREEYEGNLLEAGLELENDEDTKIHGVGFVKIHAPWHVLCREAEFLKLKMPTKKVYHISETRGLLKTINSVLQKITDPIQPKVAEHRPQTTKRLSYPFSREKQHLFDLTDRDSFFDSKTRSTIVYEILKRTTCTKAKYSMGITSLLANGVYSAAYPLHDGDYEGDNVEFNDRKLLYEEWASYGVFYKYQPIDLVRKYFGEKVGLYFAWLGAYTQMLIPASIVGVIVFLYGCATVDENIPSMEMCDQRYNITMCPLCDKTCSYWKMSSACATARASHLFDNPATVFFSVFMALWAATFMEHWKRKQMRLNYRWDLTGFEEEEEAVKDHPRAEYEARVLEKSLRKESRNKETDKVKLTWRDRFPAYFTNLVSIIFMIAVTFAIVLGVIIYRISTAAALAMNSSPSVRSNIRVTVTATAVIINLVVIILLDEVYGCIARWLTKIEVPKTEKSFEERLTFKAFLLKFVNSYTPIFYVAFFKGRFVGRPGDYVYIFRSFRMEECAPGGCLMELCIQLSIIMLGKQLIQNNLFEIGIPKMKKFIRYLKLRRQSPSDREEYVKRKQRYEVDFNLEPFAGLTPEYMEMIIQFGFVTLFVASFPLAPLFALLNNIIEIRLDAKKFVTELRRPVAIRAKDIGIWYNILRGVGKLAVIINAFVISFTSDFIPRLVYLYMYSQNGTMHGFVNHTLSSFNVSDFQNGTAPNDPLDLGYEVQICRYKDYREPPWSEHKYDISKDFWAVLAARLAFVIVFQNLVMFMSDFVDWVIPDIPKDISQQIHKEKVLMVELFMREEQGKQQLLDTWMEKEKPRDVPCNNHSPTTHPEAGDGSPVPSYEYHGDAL
PKA-R2B activ: activates the human PKA-R2B holoenzyme complex. AID 504700. 0.079% of 340,000 active. PKA-R2B holoenzyme dissociation, Cy5-IP20 fluorescence polarization; R2B truncated from residue 108, S112A mutant; 0% DMSO only, 100% 113 µM cGMP. activation, % at 11.4 µM;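 active means activation above a cutoff set at the mean over all compounds plus 3 SD, cut at about 18% in these data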;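 further: higher means more holoenzyme dissociation and a rise in polarization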
PKA-R1A activ: activates the PKA-R1A holoenzyme complex. 0.083% of 340,000 active. P00514+P68181. activation, % at 11.4 µM. PKA-R1A dissociation, Cy5-IP20 fluorescence polarization; scaled: DMSO 0%, 113 µM cGMP 100%;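 active means percent activation above the mean of all tested compounds plus 3 SD, cut at about 19% in these data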;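 further: higher means more PKAc released from R1A so a rise in polarization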
CHT inh: inhibits the human high affinity choline transporter; CHT-expressing cells, membrane potential dye, choline response; active compounds read low; B-score at 10 µM; 0.86% of 310,000 active; AID 488975;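 active means B-score over 3 SD under the library average, and starting fluorescence ratio not unusually high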;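 further: choline stimulus applied at its EC90 after an EC20 pre-addition; B-score computed on integrated fluorescence ratio after choline addition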
ANO1 block: inhibitors of mouse TMEM16A calcium-activated chloride channel | HEK293 TMEM16A/YFP iodide influx fluorescence, ionomycin | 1.2% of 310,000 active | normalized B-score (activity score, 25-100; higher = stronger inhibition) at 10 µM | Q8BHY3;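 active means ratio plate-corrected score three or more library SD toward inhibition, starting fluorescence score within five deviations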;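 further: score derived from kinetic fluorescence span divided by baseline fluorescence per well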
CHT allo act: allosterically activates the human high affinity choline transporter. 0.49% of 310,000 active. B-score at 10 µM. Q9GZV3. AID 488977. CHT-expressing cells, membrane potential dye, choline EC20; active compounds read high; LV-AA mutant CHT in HEK293 cells;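 active means initial fluorescence not abnormally high and integrated response B-score, plate-corrected, over 3 SD above library mean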
TMEM16A reconf: TMEM16A (mouse) chloride channel inhibition, re-confirmation; shares compounds with ANO1 block; inhibition, % at 10 µM; HEK293 TMEM16A/YFP-H148Q, iodide quench fluorescence; ionomycin added to raise cell calcium; 39% of 2,300 active;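 active means mean duplicate percent inhibition, scaled so buffer wells are 0 and the reference blocker 100, over three buffer SD above buffer mean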
HEK293 Ca mobil: counter-screen for TMEM16A inhibitors: effect on calcium mobilization | shares compounds with ANO1 block | TMEM16A/YFP HEK293, Fluo4 calcium mobilization | calcium response (% of ionomycin), % at 10 µM | 2% of 2,300 active;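 active means duplicate-averaged calcium signal over 20% of the ionomycin maximum, relative to buffer baseline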;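 further: each well's signal is peak minus trough fluorescence divided by its pre-addition baseline; 0% = buffer wells and 100% = ionomycin wells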
YFP-HEK293 quench: counter-screen for TMEM16A inhibitors: effect in parental YFP-HEK293 cells | 2,300 tested, under 10 active | iodide YFP quench, ionomycin | YFP ratio F(max-min)/F0 at 10 µM | shares compounds with ANO1 block;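 active means yellow fluorescent protein signal ratio exceeding the buffer control mean by over 5 SD of those controls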;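 further: ratio is mean of duplicate wells from kinetic YFP trace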
ClC-1 inh: blocks the rat ClC-1 voltage-dependent chloride channel | shares compounds with ANO1 block | ratio percent, % at 10 µM | 2,300 tested, under 10 active | CHO ClC-1-YFP, iodide influx fluorescence quench; iodide control reads 0, buffer control 100;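 active means duplicate-mean ratio percent above the mean of iodide-only control wells, which defines zero, plus 5 of their SD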;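 further: higher percent means stronger block of ClC-1 iodide influx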
Starred values were filed as active, the others as inactive; i = inactive; / = no result given. The list is not random: actives were taken first. Their share in the collection is about 2.5%.

SMILES	ANO1 activ	PKA-R2B activ	PKA-R1A activ	CHT inh	ANO1 block	CHT allo act	TMEM16A reconf	HEK293 Ca mobil	YFP-HEK293 quench	ClC-1 inh
Clc1ccc2[nH]c3c(N4CCC5(CC4)OCCO5)ncnc3c2c1	/	/	/	i	100*	i	44%*	i	-0.86	-30
Cc1c(O)ccc2c(CN3CCOCC3)cc(=O)oc12	i	-5	-11	i	i	i	/	/	/	/
CC(=O)c1ccc(N2CCN(C(=O)Nc3ccc(C(C)C)cc3)CC2)cc1	i	-1	-7	i	100*	i	29%*	i	-0.94	-3
CCc1c(C(=O)Nc2ccc(OC)cc2)[nH]c(C)c1C(C)=O	i	-10	5	i	25*	i	i	i	-0.96	-8
Cc1cc(NC(C)c2ccccc2)n2ncc(-c3ccccc3)c2n1 (configuration not stated)	i	-2	-5	i	100*	i	i	i	-0.93	-6
CC(=O)Nc1ccc(-c2nnc(SCC(=O)Nc3ccc4c(c3)oc3ccccc34)n2C)cc1	i	-7	-12	i	i	i	/	/	/	/
CCCNC(=O)c1cn(CC)c2cc(N3CCN(C)CC3)c(F)cc2c1=O	i	-11	4	i	i	i	/	/	/	/
CCN(Cc1ccccc1)C(=O)c1[nH]c2ccc(OC)cc2c1C	i	-8	1	/	/	/	/	/	/	/
CCN(c1ccc(NC(=O)CSCc2c(C)noc2C)cc1)C(C)C	i	2	-10	/	/	/	/	/	/	/
CCc1ccc(NC(=O)C(C)OC(=O)Cn2[nH]c(=O)c3ccccc3c2=O)cc1 (configuration not stated)	/	0	0	/	/	/	/	/	/	/
CC(=O)c1sc(NC(=O)C2(F)C(F)(F)C(F)(F)C(F)(F)C(F)(F)C2(F)F)nc1C	i	10	4	i	100*	i	43%*	i	-0.82	-16
CSc1nc2ncc3c(n2n1)CC1c2ccccc2CCN1C3=O (configuration not stated)	i	-3	2	i	i	i	/	/	/	/
Cc1ccc(NC(=O)CC2=NC(=O)C(CC(=O)Nc3ccccc3F)S2)cc1 (configuration not stated)	i	1	-4	i	i	i	i	i	-1	1
O=[N+]([O-])c1ccc(Oc2ccc(Oc3ccc(C(F)(F)F)cn3)cc2)nc1	i	10	-3	i	i	i	/	/	/	/
CN(C)c1ncc(CN2CCC(C(=O)Nc3ccc(-n4cccn4)cc3)CC2)s1	i	-5	9	i	i	i	/	/	/	/
Cc1ccc(-n2c(SCC(N)=O)nc3c(c2=O)C2(CCCC2)Cc2ccccc2-3)cc1	i	-16	2	i	25*	i	39%*	i	-1.3	-4
O=C(O)c1ccc(-n2c(-c3cc(-c4ccco4)[nH]n3)n[nH]c2=S)cc1	i	3	-10	i	i	i	/	/	/	/
COc1ccc(CCn2c(=S)[nH]c3cc(C(=O)NCc4ccco4)ccc3c2=O)cc1OC	i	7	10	i	25*	i	i	i	-0.91	-24
Cc1ccc(-c2cnc(C3CC3)o2)cc1S(=O)(=O)Nc1ccccc1	i	-2	3	i	i	i	/	/	/	/
CC(C)(C)CC(=O)N1CCN(Cc2ccc3c(c2)OCO3)CC1	i	-11	4	i	i	i	/	/	/	/
Cc1cc(N2CCN(C)CC2)nc2ccc(NC(=O)CCC3CCCC3)cc12	/	-1	-5	i	i	i	/	/	/	/
CCN(CC)S(=O)(=O)c1ccc(NC(=O)c2ccccc2N(C)S(C)(=O)=O)cc1	i	2	6	i	i	i	/	/	/	/
CCc1nnc(NC(=O)C2Cc3ccccc3CN2S(=O)(=O)c2c(C)c(C)cc(C)c2C)s1 (configuration not stated)	i	-9	-8	i	25*	i	i	i	-1	6
c1ccc(-c2nc(-c3ccccn3)no2)cc1	i	-7	-10	i	i	i	/	/	/	/
O=C(Cc1cccs1)Nc1ccc(S(=O)(=O)Nc2ncccn2)cc1	i	-8	-4	i	25*	i	i	i	-1.1	-6
SMILES	ANO1 activ	PKA-R2B activ	PKA-R1A activ	CHT inh	ANO1 block	CHT allo act	TMEM16A reconf	HEK293 Ca mobil	YFP-HEK293 quench	ClC-1 inh
COC(=O)Cn1c(=O)c2c(nc3n2CCCN3CCc2ccc(OC)c(OC)c2)n(C)c1=O	/	-1	-3	i	i	i	/	/	/	/
C/C(=N\NC(=S)NCCc1ccccc1)c1ccc(O)cc1O	i	-5	-1	i	25*	i	23%*	i	-1.2	0
CCOC(=O)Cc1nn(C)c(=O)c2ccccc12	i	-15	10	i	i	i	/	/	/	/
Cc1ccc(C(C)C)c(OCCCCN2CCNCC2)c1	i	-3	-10	i	i	i	/	/	/	/
Cc1cccc2sc(NC(=O)CN(C)S(=O)(=O)c3ccc(Br)s3)nc12	i	-5	-8	i	100*	i	i	i	-1	-6
CCOC(=O)c1ccccc1NC(=O)CSc1nnnn1C1CCCCC1	i	-7	-3	i	100*	i	i	i	-0.96	-2
Clc1ccc(NC2=NCCC2)cc1Cl	i	4	-13	i	i	i	i	i	-1.2	-8
